# Results as given in PubChem BioAssay AID434973 (Sanford-Burnham Center for Chemical Genomics, 2010).
# Among all 330,000 compounds or so, about 4,900 (1.5%) were called active.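 How the source made its calls: active means inhibition above about 50% at the single test dose (limit read from the data); inactive means the rest.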 The full list was thinned out, with actives kept by preference.
# Molecular target: Sentrin-specific protease 7 (Homo sapiens) (UniProt Q9BQF6)
# Assay: blockers of human SENP7 peptidase activity – biochemical, luminescence, uHTS, primary screen (AID 434973);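 further: plate controls were DMSO with enzyme for no effect and no enzyme buffer wells for full effect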
# Conditions: recombinant SENP7, Z-RLRGG-aminoluciferin luminescence, 40 min; at 5 µM; active compounds read high
row,Compound,inhibition
1,O=C(NCc1cccnc1)C(=O)Nc1nc(-c2ccccc2)cs1,3.71% (inactive)
2,O=C(Cc1csc(Nc2nc(=S)[nH]c3ccccc23)n1)NCCCN1CCN(c2cccc(Cl)c2)CC1,6.52% (inactive)
3,COCCCNC(=O)[C@H]1N2C(=O)c3ccccc3C2SC1(C)C (stereo partly specified),-7.11% (inactive)
4,O=C(Nc1ccccc1-c1nc2ccccc2[nH]c1=O)c1cccs1,-0.595% (inactive)
5,O=C(CSc1nnc(COc2ccc(Cl)cc2)n1Cc1ccco1)N1CCNC1=O,-0.0156% (inactive)
6,Cc1ccc(CSc2ccc(S(=O)(=O)N3CCCCC3)cn2)cc1,14.9% (inactive)
7,CC(=O)c1sc(NC(=O)CCN2C(=O)C3CC=CCC3C2=O)nc1-c1ccccc1 (stereo unspecified),0.528% (inactive)
8,O=C1c2ccccc2C(=O)N1Cc1cc(-c2ccccc2Cl)no1,-0.976% (inactive)
9,O=C(Nc1ccn(Cc2ccccc2)n1)c1n[nH]c([N+](=O)[O-])c1Cl,93.9% (active)
10,CCC(C)Cn1c(O)cc2nn(-c3nc4ccccc4s3)c(=O)c-2c1C (stereo unspecified),8.83% (inactive)
11,CC(=O)NNC1=Nc2ccccc2N(C)C(C)C1 (stereo unspecified),1.41% (inactive)
12,Clc1ccc(Nc2nc(-c3cccs3)cs2)nc1,11% (inactive)
13,CCn1c(CC(=O)Nc2ccccc2C)nnc1SCC(=O)NC1=NCCS1,-7.93% (inactive)
14,O=C(NCc1ccccn1)Nc1ccc(Cl)cc1,0.805% (inactive)
15,O=C1C=C(c2ccnc3cc(Cl)ccc23)C[C@@H](c2ccc3c(c2)OCO3)C1,2.03% (inactive)
16,Cc1ccc(C(=O)N(CC(=O)NC2CCCC2)c2ccc(F)cc2)s1,-4.07% (inactive)
17,O=C(CN1C(=O)NC2(CCCCCC2)C1=O)NCc1cccs1,3.72% (inactive)
18,O=C(c1ccc(=O)oc1)N1CCC(C(O)(c2ccccc2)c2ccccc2)CC1,-5.43% (inactive)
19,Brc1ccc(-c2noc(-c3ccccc3)n2)o1,88.5% (active)
20,CCC(C(=O)NC1CCCC1)N(C(=O)c1snc(C(N)=O)c1N)c1ccc2c(c1)OCCO2 (stereo unspecified),5.07% (inactive)
21,COc1ccc(C(=O)O/N=C(\N)c2ccccn2)cc1[N+](=O)[O-],10.4% (inactive)
22,O=C(N[C@@H](Cc1ccccc1)C(=O)OCc1ccccc1)c1nc[nH]c1C(=O)N[C@@H](Cc1ccccc1)C(=O)OCc1ccccc1,4.7% (inactive)
23,Cc1ccnc(NC(=O)c2ccoc2C)c1,71.9% (active)
24,CCOC(=O)N1CCC(NC(=O)CN2C(=O)COc3ccc(C(C)(C)C)cc32)CC1,-10.5% (inactive)
25,CCCCCc1ccc(-c2cn(Cc3ccc4ccccc4c3)nn2)cc1,-7.9% (inactive)
26,CCNc1nc(N)nc(-c2cc(Cl)ccc2OC)n1,3.35% (inactive)
